This is a sample that favours compounds with a hit; in the whole collection about 12% have one here.
Shiga toxin inh: A qHTS for Small Molecule Inhibitors of Shiga Toxin; Vero cells, Shiga toxin protein synthesis inhibition reporter; 9.2% of 290,000 active; inhibition, % at 38.7 µM; in the data active means inhibition mostly above about 28%, no sharp cut-off; inactive means mostly below about 43%; further: 0% is about no effect
Lassa entry inh: qHTS for Inhibitors of binding or entry into cells for Lassa Virus; Potency, µM (doses to about 37.9 µM), for the others: at the highest dose activity change, negative = inhibition, actives largely listed as inhibitors; AID 540256, 2011; 1.2% of 300,000 active; Lassa virus pseudotype entry inhibition, cell reporter; calls by dose curve; tested in HEK293 cells; further: potency means the concentration at half of the fitted maximal effect; on the % scale 0 is the no-effect control and ±100 the full control effect; nearly all actives have a fitted effect of over 50% in size
Cycloheximide cs: Cycloheximide Counterscreen for Small Molecule Inhibitors of Shiga Toxin | cell reporter, cycloheximide protein synthesis inhibition counterscreen | max response, % | 12% of 300,000 active | AID 2314, 2010; in the data active means max response mostly above about 13%, no sharp cut-off; inactive means mostly below about 14%; further: read at 38.3 µM for the half of the compounds with a filed dose; 0% is about no effect
Marburg entry inh: qHTS for inhibitors of binding or entry into cells for Marburg Virus | Marburg virus pseudotyped entry inhibition, cell reporter | Potency, µM (top dose mostly 37.8 µM), without a hit: top-dose activity change, negative = inhibition, usual class: inhibitors | 1.8% of 300,000 active | AID 540276, 2011; calls by dose curve; tested in HEK293 cells; further: potency means the concentration at half of the fitted maximal effect; on the % scale 0 is the no-effect control and ±100 the full control effect
Starred values were filed as active, the others as inactive; ? = inconclusive; · = no result shown; [ ] = remark or other dose.

SMILES	Shiga toxin inh	Lassa entry inh	Cycloheximide cs	Marburg entry inh
O=C(CSc1c2c(nc3cc(Cl)ccc13)CCCC2)N1CCN(c2ccccc2F)CC1	·	3%[46.1 µM]	·	-2%[46.1 µM]
COc1ccc(CCNC(=O)c2nn(-c3ccc(C)cc3)c(=O)c3c2c2ccccc2n3C)cc1OC	·	1%[46.1 µM]	·	?
C=CC[C@]1(C(=O)OC)C=C[C@H](C)[C@@H](c2ccccc2)N1C(=O)C(F)(F)F	·	·	·	-15%[14.2 µM]
Cc1cccc(NC(c2ccc(O)cc2)c2ccc3ccc(C)nc3c2O)n1 (stereo not given)	-10	21µM*	3	-2%
O=c1nc2c(-c3ccccc3F)n[nH]n2c2ccccc12	80*	?	20*	4%
CSCC(=O)NC1CCCc2c1cnn2-c1ccc(C)c(C)c1 (stereo not given)	58*	-25%[46.1 µM]	14	?
C/C(=N/NC(=O)c1ccco1)c1cccnc1	29	·	26	·
COC(=O)c1ccc(/C=N/Nc2nc(-c3ccccc3)cs2)cc1	3	-3%	14	12%
CCCCCC(=O)Nc1ccc(S(=O)(=O)Nc2nccc(C)n2)cc1	-10	-2%[46.1 µM]	-5	1%[46.1 µM]
Cc1cc(N/C=C/C(=O)c2cccc3ccccc23)no1	27	19%	11	2%
Cc1ccc(N2C(=O)/C(=C\c3ccco3)SC2=S)cc1	64*	-1%	21	-10%
Cc1ccc(Nc2nc(CSc3nnnn3C)cs2)cc1	42*	0%	39*	-21%
CCCCC(=O)Nc1cccc(NC(=O)C(C)C)c1	-9	10%	-3	-2%
CCNC(=O)c1cnc2sc(N3CCC(C)CC3)nn2c1=O	·	27%[46.1 µM]	·	·
Cc1n[nH]c(=O)nc1NCc1ccco1	6	-15%	1	?
CCNc1nc(NCC)nc(C(=O)OCCO)n1	18	·	1	·
Nc1n[nH]c(C2CC2)c1N=Nc1ccc(Cl)c(Cl)c1	51*	6%	22	2%[46.1 µM]
Cc1cccc(NC(=O)/C=C/c2cccs2)n1	40*	?	33*	?
COc1cnn(-c2ccccc2)c(=O)c1SCc1ccc(Cl)cc1Cl	-5	0%	-5	-13%
Cc1ccc(OCCOCCOc2cccc3cccnc23)c(Br)c1	9	9%	-1	?
CSc1nnc(NC(=O)c2ccco2)s1	·	0%	16*	8%
CC(C)Oc1cccc(-c2cc(C(=O)N3CCN(c4ncccn4)CC3)c3ccccc3n2)c1	68*	·	43*	·
Cc1sc(NC(=O)c2ccccc2)c(C(=O)NCCN(C)C)c1C	-8	-25%	2	21µM*
CC(C)C(=O)N[C@H]1CCCN1C(=O)/C=C\c1ccccc1	·	·	·	-22%[14.2 µM]
FC(F)(F)c1cc(-c2ccco2)nc(NCCc2ccccc2)n1	78	19%	20*	?
SMILES	Shiga toxin inh	Lassa entry inh	Cycloheximide cs	Marburg entry inh
CN(CC(=O)Nc1ccc(Cl)c(C(F)(F)F)c1)C(=O)C1CCC1	·	4%	·	-6%
CN1CCCN(C(=O)/C=C/c2ccc(F)cc2)CC1	9	?	16*	?
O=C(NC(=O)c1cccc(F)c1)OC[C@@H]1CCCN2CCCC[C@H]12	-13	4%	-5	-1%
Cc1cc(C(=O)Nc2nc(C)c(C(=O)N(C)C)s2)ccc1[N+](=O)[O-]	54*	10µM*	34*	?
CCOCCCNC(=S)Nc1cc(OCC)c(NC(=O)c2ccco2)cc1OCC	-10	-17%	-1	6%[46.1 µM]
C/C(Cn1nnc([N+](=O)[O-])n1)=N\NC(=O)c1ccccc1O	52*	·	32*	·
CC(CN1CCCC1)OC(=O)c1cccc(F)c1 (stereo not given)	-10	·	-2	·
O=C(CN1C(=O)S/C(=C\C=C\c2ccccc2)C1=O)Nc1ccccc1C(=O)O	-6	·	-2	·
CC(=O)c1cccc(OCc2cc(C(=O)N3CCSCC3)no2)c1	150*	0%	48*	12%
CCOc1cc(NC(=O)C2CCCCC2)c(OCC)cc1NC(=O)c1ccccn1	10	?	-3	15%[46.1 µM]
CC(=O)n1c2ccccc2c2nc3ccccc3nc21	·	·	26*	·
CSc1ccc(CCNC(=O)CCn2c(=O)c3cccn3c3cccnc32)cc1	·	4%[46.1 µM]	·	·
COc1ccc(NC(=O)Nc2cccnc2)c(OC)c1	-11	26%[46.1 µM]	2	25%[46.1 µM]
C=CCN(CC=C)C(=O)COn1nnc2ccc(S(=O)(=O)N3CCOCC3)cc21	·	12%	·	-2%
CNc1nc(N2CCc3ccccc32)ncc1F	105*	?	39*	25%
CNC(=O)Oc1ccc2c(c1)C(=O)c1ccccc1CO2	62	1%	16*	-12%[46.1 µM]
